Experimental data from PubChem BioAssay.
Active and inactive are the calls of the source.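 Rule for the calls, unless noted: active = mean inhibition above 46.68%, the untreated control wells mean plus 3 SD; inactive = the rest.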

Columns and labels:
[1] = target: Nuclear receptor coactivator 3 (Homo sapiens) (UniProt Q9Y6Q9); experiment: SRC3 coactivator transcriptional activity inhibitors, confirmation, cell-based, luminescence, quadruplicate (AID 588792;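 active = mean inhibition over 43.08%, the solvent-only control mean plus 3 SD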;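 note: 0% = DMSO treated cells and 100% = gossypol at 36 µM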); conditions: HEK293 GAL4-SRC3 luciferase reporter, at 3.6 µM, stronger effect = higher value
Sequence of Nuclear receptor coactivator 3 (Homo sapiens) (Q9Y6Q9 whole entry, looked up, the tested form may be a part): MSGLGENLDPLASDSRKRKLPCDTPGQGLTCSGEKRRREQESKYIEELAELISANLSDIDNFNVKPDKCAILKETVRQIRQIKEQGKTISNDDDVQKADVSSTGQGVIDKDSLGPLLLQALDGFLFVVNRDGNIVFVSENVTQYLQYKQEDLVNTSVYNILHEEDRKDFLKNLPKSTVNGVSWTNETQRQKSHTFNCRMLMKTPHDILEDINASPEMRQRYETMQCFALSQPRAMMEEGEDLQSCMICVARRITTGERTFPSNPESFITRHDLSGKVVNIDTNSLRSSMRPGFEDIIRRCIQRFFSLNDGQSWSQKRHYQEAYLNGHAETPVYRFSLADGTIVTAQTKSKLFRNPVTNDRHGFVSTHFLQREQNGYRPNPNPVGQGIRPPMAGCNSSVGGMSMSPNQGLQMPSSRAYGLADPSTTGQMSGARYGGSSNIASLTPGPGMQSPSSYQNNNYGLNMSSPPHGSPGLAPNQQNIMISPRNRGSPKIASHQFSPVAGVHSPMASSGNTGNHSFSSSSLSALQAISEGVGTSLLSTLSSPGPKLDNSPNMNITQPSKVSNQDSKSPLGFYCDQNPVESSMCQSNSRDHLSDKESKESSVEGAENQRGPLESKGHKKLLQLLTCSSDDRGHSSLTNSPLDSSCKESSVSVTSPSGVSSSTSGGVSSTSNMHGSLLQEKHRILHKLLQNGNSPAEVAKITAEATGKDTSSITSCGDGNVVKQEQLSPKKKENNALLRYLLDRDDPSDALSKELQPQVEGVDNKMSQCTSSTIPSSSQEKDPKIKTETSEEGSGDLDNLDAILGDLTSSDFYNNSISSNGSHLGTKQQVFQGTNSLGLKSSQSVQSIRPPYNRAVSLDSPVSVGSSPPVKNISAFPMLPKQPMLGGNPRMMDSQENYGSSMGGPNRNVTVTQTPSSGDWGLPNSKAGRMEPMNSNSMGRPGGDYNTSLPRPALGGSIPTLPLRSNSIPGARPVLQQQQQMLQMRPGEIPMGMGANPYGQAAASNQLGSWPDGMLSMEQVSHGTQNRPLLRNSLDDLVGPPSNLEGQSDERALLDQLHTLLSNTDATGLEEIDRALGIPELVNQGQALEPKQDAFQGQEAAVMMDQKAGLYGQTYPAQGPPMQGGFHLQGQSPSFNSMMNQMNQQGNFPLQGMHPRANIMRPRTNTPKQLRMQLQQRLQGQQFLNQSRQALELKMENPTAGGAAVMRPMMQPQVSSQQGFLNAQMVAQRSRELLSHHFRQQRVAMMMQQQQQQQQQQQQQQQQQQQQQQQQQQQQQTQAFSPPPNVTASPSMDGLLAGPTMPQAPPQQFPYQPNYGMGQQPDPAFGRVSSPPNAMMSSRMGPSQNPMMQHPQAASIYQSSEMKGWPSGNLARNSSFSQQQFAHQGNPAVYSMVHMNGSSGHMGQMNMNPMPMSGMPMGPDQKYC

[2] = system: transactivating tegument protein VP16 (Human herpesvirus 1), Gal4-VP16 luciferase reporter; experiment: VP16 transactivation inhibitors, counter-screen for SRC3 inhibitor project, cell-based, luminescence, high throughput (AID 588794; in the data active = inhibition above about 30%); conditions: mammalian cells, VP16-driven luciferase reporter luminescence; at 3.6 µM; stronger effect = higher value
[3] = target: Nuclear receptor coactivator 1 (Homo sapiens) (UniProt Q15788); experiment: SRC1 coactivator transcriptional activity inhibitors, confirmation, cell-based, luminescence, quadruplicate (AID 588820); conditions: HEK293 GAL4-SRC1 luciferase reporter, at 3.6 µM, stronger effect = higher value;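 note: 0% = DMSO wells and 100% = gossypol 36 µM treated wells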
Sequence of Nuclear receptor coactivator 1 (Homo sapiens) (Q15788 whole entry, looked up, the tested form may be a part): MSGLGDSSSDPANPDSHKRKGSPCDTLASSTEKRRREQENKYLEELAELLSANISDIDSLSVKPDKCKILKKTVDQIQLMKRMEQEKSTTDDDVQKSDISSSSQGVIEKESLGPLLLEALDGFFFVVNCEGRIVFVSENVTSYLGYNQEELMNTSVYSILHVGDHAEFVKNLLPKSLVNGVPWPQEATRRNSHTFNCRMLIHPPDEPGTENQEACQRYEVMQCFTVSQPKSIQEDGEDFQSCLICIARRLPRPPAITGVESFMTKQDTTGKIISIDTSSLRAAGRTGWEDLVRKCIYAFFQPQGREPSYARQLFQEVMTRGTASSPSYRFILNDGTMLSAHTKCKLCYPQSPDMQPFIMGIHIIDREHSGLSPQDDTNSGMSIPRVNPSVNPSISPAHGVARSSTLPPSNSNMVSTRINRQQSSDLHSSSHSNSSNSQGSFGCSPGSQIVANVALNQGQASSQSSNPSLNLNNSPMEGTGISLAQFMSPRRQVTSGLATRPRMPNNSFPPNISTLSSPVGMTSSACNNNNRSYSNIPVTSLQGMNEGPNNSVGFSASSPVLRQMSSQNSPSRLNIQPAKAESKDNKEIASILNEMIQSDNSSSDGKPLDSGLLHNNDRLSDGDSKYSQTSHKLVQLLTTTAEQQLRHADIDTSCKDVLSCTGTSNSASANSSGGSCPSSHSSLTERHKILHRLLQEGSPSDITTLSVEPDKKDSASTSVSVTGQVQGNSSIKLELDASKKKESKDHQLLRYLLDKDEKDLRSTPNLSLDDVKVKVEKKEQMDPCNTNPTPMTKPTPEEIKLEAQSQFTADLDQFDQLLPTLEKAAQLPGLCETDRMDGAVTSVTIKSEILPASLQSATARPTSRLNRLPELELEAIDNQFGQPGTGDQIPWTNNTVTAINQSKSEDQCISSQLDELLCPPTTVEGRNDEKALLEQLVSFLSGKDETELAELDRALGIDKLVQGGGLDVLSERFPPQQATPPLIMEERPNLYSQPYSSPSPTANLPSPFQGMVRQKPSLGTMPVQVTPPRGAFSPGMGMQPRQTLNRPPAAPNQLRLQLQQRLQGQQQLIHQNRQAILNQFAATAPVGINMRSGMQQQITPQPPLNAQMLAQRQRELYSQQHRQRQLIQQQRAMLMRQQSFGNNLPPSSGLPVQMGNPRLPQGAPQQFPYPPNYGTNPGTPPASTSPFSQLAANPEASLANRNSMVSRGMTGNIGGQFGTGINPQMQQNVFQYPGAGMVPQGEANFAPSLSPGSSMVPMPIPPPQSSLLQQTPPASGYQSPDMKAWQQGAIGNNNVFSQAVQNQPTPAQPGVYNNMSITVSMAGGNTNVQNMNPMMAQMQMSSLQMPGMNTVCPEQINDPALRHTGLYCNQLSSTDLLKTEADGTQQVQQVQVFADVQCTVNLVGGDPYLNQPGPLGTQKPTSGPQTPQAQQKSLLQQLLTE

[4] = VP16 transactivation inhibitors, counter-screen for SRC1 inhibitor project, cell-based, luminescence, high throughput (AID 588824; in the data active = inhibition above about 25%); conditions: cell-based VP16 transactivation luciferase luminescence; at 3.6 µM; stronger effect = higher value
[5] = StAR promoter reporter inhibitors, counter-screen for LRH-1 inverse agonist project, cell-based, luminescence, high throughput (AID 651611; in the data active = inhibition above about 28%); conditions: StAR promoter luciferase reporter counterscreen, at 3.6 µM, stronger effect = higher value
[6] = target: Nuclear receptor subfamily 5 group A member 2 (Homo sapiens) (UniProt O00482); experiment: LRH-1 (NR5A2) inverse agonists, retest, confirmation, cell-based, luminescence (AID 651613; in the data active = inhibition above about 42%;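 note: HEK293T cells co-transfected with LRH-1 and StAR promoter luciferase reporter; 0% = vehicle wells and 100% = parental cells lacking receptor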); conditions: cell-based LRH-1 luciferase reporter, inverse agonism; at 3.6 µM; stronger effect = higher value
Sequence of Nuclear receptor subfamily 5 group A member 2 (Homo sapiens) (O00482 whole entry, looked up): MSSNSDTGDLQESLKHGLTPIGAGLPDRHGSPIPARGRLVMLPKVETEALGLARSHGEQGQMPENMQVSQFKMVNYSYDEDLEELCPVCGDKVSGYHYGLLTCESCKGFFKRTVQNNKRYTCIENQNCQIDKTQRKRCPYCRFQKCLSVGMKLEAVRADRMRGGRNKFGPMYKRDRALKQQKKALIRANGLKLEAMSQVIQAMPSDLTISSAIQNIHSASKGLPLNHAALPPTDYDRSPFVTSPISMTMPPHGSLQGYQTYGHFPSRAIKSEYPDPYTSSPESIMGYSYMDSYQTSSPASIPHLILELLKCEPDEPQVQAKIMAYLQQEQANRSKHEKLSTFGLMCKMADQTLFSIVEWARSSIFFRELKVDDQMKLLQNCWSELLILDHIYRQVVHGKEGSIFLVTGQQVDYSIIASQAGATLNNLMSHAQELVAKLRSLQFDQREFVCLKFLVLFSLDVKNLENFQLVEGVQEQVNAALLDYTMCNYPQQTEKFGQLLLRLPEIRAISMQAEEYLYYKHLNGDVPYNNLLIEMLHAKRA

[7] = target: Steroidogenic factor 1 (Homo sapiens) (UniProt Q13285); experiment: SF1 (NR5A1) inverse agonists, counter-screen for LRH-1 inverse agonist project, cell-based, luminescence, high throughput (AID 651614; in the data active = inhibition above about 44%;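 note: cells cotransfected with StAR promoter reporter and SF1 expression vector; 0% = vehicle on cells with receptor and 100% = vehicle on cells lacking receptor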); conditions: cell-based SF1 luciferase reporter, at 3.6 µM, stronger effect = higher value
[8] = VP16 transactivation reporter inhibitors, counter-screen for LRH-1 inverse agonist project, cell-based, luminescence, high throughput (AID 651615; in the data active = inhibition above about 33%); conditions: Gal4-VP16 luciferase reporter cells, at 3.6 µM, stronger effect = higher value
[9] = system: transactivating tegument protein VP16 (Human herpesvirus 1); experiment: VP16 transactivation reporter inhibitors, counter-screen for SRC2 inhibitor project, cell-based, luminescence, single concentration (AID 652007; in the data active = inhibition above about 36%); conditions: cell-based VP16 transactivation luciferase reporter, at 8.9 µM, stronger effect = higher value
[10] = target: Nuclear receptor coactivator 2 (Homo sapiens) (UniProt Q15596); experiment: SRC2 coactivator transcriptional activity inhibitors, confirmation, cell-based, luminescence, HEK293, triplicate (AID 652008;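 active = mean inhibition above 46.5%, the solvent-only control mean plus 3 SD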;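 note: 0% = DMSO-treated cells and 100% = Gossypol at 36 µM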); conditions: HEK293 GAL4-SRC2 luciferase reporter, at 8.9 µM, stronger effect = higher value
Sequence of Nuclear receptor coactivator 2 (Homo sapiens) (Q15596 whole entry, looked up, the tested form may be a part): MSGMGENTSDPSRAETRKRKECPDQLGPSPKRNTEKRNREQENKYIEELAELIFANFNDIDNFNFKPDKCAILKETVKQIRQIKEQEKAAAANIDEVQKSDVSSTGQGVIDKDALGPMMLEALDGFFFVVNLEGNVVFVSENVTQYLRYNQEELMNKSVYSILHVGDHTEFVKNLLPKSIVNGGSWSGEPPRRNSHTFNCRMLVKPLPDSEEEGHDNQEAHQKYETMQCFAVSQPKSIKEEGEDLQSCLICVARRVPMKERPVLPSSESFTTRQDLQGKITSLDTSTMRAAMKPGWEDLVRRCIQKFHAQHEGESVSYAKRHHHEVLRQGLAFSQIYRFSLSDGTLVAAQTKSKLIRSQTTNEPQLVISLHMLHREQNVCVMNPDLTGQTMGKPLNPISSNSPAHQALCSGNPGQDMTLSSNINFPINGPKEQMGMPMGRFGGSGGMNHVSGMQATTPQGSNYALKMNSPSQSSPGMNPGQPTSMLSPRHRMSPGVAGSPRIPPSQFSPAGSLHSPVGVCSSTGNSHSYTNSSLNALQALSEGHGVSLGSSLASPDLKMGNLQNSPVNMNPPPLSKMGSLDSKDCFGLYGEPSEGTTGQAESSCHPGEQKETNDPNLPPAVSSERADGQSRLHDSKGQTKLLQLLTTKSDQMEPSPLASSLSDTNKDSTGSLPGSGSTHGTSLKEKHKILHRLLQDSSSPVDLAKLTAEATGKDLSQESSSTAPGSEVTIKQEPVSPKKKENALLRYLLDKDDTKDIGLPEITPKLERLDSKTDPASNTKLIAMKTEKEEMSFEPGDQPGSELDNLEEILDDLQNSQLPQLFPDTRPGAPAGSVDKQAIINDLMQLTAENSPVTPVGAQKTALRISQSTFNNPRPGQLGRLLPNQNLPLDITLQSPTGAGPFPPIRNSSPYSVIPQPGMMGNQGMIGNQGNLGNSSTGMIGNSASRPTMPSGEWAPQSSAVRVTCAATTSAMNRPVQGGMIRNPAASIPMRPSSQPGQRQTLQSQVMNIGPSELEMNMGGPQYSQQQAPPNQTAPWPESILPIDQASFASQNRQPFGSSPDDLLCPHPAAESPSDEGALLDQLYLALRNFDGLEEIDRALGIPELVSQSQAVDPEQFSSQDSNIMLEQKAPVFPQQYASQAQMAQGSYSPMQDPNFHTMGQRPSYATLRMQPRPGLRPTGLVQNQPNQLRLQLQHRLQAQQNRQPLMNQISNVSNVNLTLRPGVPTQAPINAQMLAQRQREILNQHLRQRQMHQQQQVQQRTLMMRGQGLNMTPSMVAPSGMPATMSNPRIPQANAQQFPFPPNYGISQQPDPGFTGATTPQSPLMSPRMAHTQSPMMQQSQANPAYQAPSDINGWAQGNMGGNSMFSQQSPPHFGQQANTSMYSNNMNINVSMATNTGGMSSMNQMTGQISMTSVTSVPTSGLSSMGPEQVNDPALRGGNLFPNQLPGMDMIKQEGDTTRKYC

Measured: inhibition

Cc1ccc(/C=C2\SC(=S)N(CCCC(=O)Nc3ccccn3)C2=O)cc1
active: [1] 49.1% | [2] 33.9% | [3] 55.7% | [4] 28.9% | [5] 57.5% | [6] 45.8% | [7] 64.2% | [8] 39.1% | [9] 58.3% | [10] 88.4%

CC(C)(C)c1ccc(Oc2ccc(N)cn2)cc1
inactive: [1] 39.6% | [2] 20.4% | [3] 2.49% | [4] 18.6%
active: [9] 69% | [10] 88.9%

CCc1ccc(-c2nc(CSCC(=O)NCc3ccco3)c(C)o2)cc1
active: [9] 41.4% | [10] 70.5%
inactive: [1] 33.8% | [2] 27.9% | [3] 33.9% | [4] 24.5%

COc1ccccc1-c1cc2nc(-c3ccccc3)cc(N3CCN(C(=O)c4ccco4)CC3)n2n1
active: [2] 48.6% | [9] 62.7% | [10] 60.3%
inactive: [1] 30.4% | [3] 17.6% | [4] 25.1%

CNc1ncnc(Sc2nc(N)nc3nc[nH]c23)c1[N+](=O)[O-]
active: [1] 47.1% | [6] 52.6%
inactive: [2] 20.2% | [3] 26.8% | [4] 14.4% | [7] 25.1%

Cn1nnnc1Sc1ncnc2scc(-c3cccc(Br)c3)c12
active: [2] 43.7% | [4] 47.5% | [10] 55.7%
inactive: [1] 31.4% | [3] 43.3% | [9] 9.2%

CCc1cc(-c2[nH]ncc2-c2ccc3c(c2)OCO3)c(O)cc1O
active: [1] 59.9% | [2] 34.5% | [4] 39.8%
inactive: [3] 27.7% | [9] 30.3% | [10] 18.2%
